Hits are enriched below; roughly 2.7% of the tested compounds scored in any of these assays.
IDH1 R132H inh = inhibitors of human mutant IDH1 R132H. 390,000 tested, 0.093% active. O75874. IDH1-R132H enzyme, NADPH consumption, diaphorase/resazurin fluorescence. Potency, µM (series often up to 76.6 µM), usual class: inhibitors; also: nearly all actives have a fitted effect of over 65% in size
Target sequence (O75874 whole entry R132H, stated change not applied): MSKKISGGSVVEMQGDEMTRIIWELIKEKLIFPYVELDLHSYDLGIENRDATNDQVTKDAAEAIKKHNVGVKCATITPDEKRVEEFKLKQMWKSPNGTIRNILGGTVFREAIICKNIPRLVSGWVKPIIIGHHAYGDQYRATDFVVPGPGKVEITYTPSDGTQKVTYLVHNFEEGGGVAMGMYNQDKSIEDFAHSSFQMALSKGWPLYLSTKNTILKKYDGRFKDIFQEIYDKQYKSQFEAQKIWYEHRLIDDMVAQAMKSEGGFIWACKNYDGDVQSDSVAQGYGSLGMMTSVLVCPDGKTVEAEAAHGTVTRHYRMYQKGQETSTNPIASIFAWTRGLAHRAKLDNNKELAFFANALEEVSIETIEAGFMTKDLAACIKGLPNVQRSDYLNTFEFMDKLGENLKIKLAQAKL
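IDH1-R132H (0.5 ug/mL) preincubated 30 min with compound, then NADPH (0.016 mM) and alpha-KG (2 mM) added; 80 min at RT, pH 7.5. Remaining NADPH coupled via diaphorase/resazurin to fluorescence (540/590 nm); concentration-response curves normalized to no-enzyme control.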
HEK293 tox = cytotoxic in the GLP-1 receptor inverse agonist counter-screen; HEK293 cAMP-luciferase reporter cells, luminescence, 24 h; Potency, µM (top dose mostly 38.3 µM), hits mostly inhibitors; 410,000 tested, 0.13% active;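 also: loss of luciferase light is scored as toxicity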
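Quantitative HTS format, 1536 wells, 200 cells/uL seeded. Compounds: 23 nL, 24 h, 37 °C. Detection: luciferase reagent, luminescence at 12 min RT; decreased signal taken as cytotoxic.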
GLP1R ag = GLP-1 receptor (human) agonism | HEK293 GLP-1R CRE-luciferase, luminescence, 4-6 h; cells express a hypersensitive GLP-1R form | Potency, µM (doses to about 45.6 µM), actives largely listed as activators | P43220 | 380,000 tested, 0.007% active
TrxR1 substrate = rat thioredoxin reductase 1 substrate activity | O89049 | purified TrxR1 substrate turnover, NADPH consumption readout | Potency, µM (highest dose often 114 µM) | 390,000 tested, 0.01% active; also: nearly all actives have a fitted effect of over 50% in size
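Rat TrxR1, dispensed at 90 nM, was prereduced with 400 uM NADPH (final) for 5 min at ~22 deg C, then incubated with compound 15 min before 400 uM selenite. A first-read NADPH fluorescence drop versus no-compound background flagged substrates.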
GLP-1R inv ag = inverse agonists of human GLP-1 receptor; P43220; Potency, µM (doses to about 38.3 µM), hits mostly inhibitors; HEK293 GLP-1R CRE-luciferase, luminescence, 24 h; GLP-1R form is constitutively active; 410,000 tested, 1.6% active; also: nearly all actives have a fitted effect of over 55% in size
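HEK293 cells stably co-expressing a cAMP-responsive luciferase reporter and constitutively active GLP-1R were seeded, incubated 12 h, then exposed to compounds for 24 h at 37 C. Luminescence was read 12 min after detection reagent; inverse agonists lower signal.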
TrxR1 inh = inhibitors of rat thioredoxin reductase 1. recombinant rTrxR1, NADPH fluorescence consumption, selenite substrate. Potency, µM (highest dose often 114 µM), most hits filed as inhibitors. 390,000 tested, 1% active. AID 588453; also: nearly all actives have a fitted effect of over 65% in size
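Rat TrxR1 (90 nM in the dispensed reagent) was pre-reduced with 400 uM NADPH for 5 min at room temperature, then incubated with compound for 15 min. After 400 uM selenite was added, NADPH fluorescence (Ex 340/Em 450 nm) was followed for 8 min.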
Numbers stand for hits; [ ] = dose if it differs, or a comment. Calls follow the shape of the dose curve; as a rule, active = well fitted curve in the direction sought with a large enough effect; inconclusive = small, poorly fitted or top-dose-only effect, or another doubt; inactive = no such curve, though single readings can be large; an effect the other way counts as inactive or inconclusive.

O=C1CCC(=O)N1c1nc2n(n1)C(c1ccccc1)C=C(c1ccc(Br)cc1)N2 (configuration not stated) was read as IDH1 R132H inh inactive, HEK293 tox inactive, GLP1R ag inactive, TrxR1 substrate inactive, GLP-1R inv ag inactive and TrxR1 inh 71µM.
`CC(C)CCNC(=O)c1cc2c(=O)n3ccccc3nc2s1` gave IDH1 R132H inh inactive, HEK293 tox inactive, GLP1R ag inactive, TrxR1 substrate inactive, GLP-1R inv ag inactive and TrxR1 inh 45µM.
For O=C(C[n+]1ccc(Cl)c2ccc(Cl)cc21)c1ccc(F)cc1 the results were TrxR1 substrate inactive[0.0914 µM] and TrxR1 inh inactive.
Cc1cc(NC(c2nnc(-c3ccccc3)o2)c2ccccc2F)ccc1Br (configuration not stated) was read as IDH1 R132H inh inactive, HEK293 tox inactive, TrxR1 substrate inactive, GLP-1R inv ag inconclusive and TrxR1 inh inactive.
`CCN(CC(=O)Nc1ccccc1C(F)(F)F)C(=O)c1ccccc1OCc1ccc(F)cc1` gave IDH1 R132H inh inactive, HEK293 tox inactive, GLP1R ag inactive, TrxR1 substrate inactive, GLP-1R inv ag 10µM and TrxR1 inh inactive.
For O=C(CCc1nc2ccccc2[nH]1)N1CCN(C(=O)c2ccco2)CC1 the results were IDH1 R132H inh inactive, HEK293 tox inactive, GLP1R ag inactive, TrxR1 substrate inactive, GLP-1R inv ag inactive and TrxR1 inh inactive.
Screening CC(C)(C)c1cc(C(=O)NN)n(Cc2ccc(F)cc2)n1 returned IDH1 R132H inh inactive, HEK293 tox inactive, GLP1R ag inactive, TrxR1 substrate inactive, GLP-1R inv ag inconclusive and TrxR1 inh inactive.
Screening Cc1ccc(NC(=O)c2c(-c3c(F)cccc3Cl)noc2C)cc1F returned IDH1 R132H inh inactive, HEK293 tox inactive, GLP1R ag inactive, TrxR1 substrate inactive, GLP-1R inv ag 4µM and TrxR1 inh inactive.
`CC(=O)c1ccc(NC(=O)C(C)n2nc(-c3ccccc3)c3cc(Cl)ccc32)cc1` (configuration not stated) gave IDH1 R132H inh inactive, HEK293 tox inactive, GLP1R ag inactive, TrxR1 substrate inactive, GLP-1R inv ag 6.3µM and TrxR1 inh inactive.
For CCOC(=O)c1ccc(N2CCN(c3cc(C)ccc3C)CC2)c(NC(=O)Nc2ccc(Cl)cc2)c1 the results were IDH1 R132H inh inactive, HEK293 tox inactive, TrxR1 substrate inactive, GLP-1R inv ag inactive and TrxR1 inh inactive.
Screening CC(O)CNc1nc2ccccc2n1-c1ncnc2sc3c(c12)CCC3 (configuration not stated) returned IDH1 R132H inh inactive, HEK293 tox inconclusive, GLP1R ag inactive, TrxR1 substrate inactive, GLP-1R inv ag 10µM and TrxR1 inh inactive.
For COc1cc(/C=C(/C(=O)c2cccs2)c2nc3ccccc3[nH]2)cc(OC)c1O the results were IDH1 R132H inh inactive, HEK293 tox inconclusive, GLP1R ag inactive, TrxR1 substrate inactive, GLP-1R inv ag inconclusive and TrxR1 inh 56µM.
Screening CCN1CCN(S(=O)(=O)c2ccc(Cl)c(C(=O)Nc3ccccc3N3CCCC3)c2)CC1 returned IDH1 R132H inh inactive, HEK293 tox inactive, GLP1R ag inactive, TrxR1 substrate inactive, GLP-1R inv ag inconclusive and TrxR1 inh inconclusive.
O=C(NC(NC(=S)Nc1ccccc1)C(Cl)(Cl)Cl)c1cccc(Cl)c1 (configuration not stated) was read as IDH1 R132H inh inactive, HEK293 tox inconclusive, GLP1R ag inactive, TrxR1 substrate inactive, GLP-1R inv ag 7.94µM and TrxR1 inh inactive.
`C/C(=N\NC(=O)c1ccc(Br)cc1)C1C(=O)c2ccccc2C1=O` gave IDH1 R132H inh inactive, HEK293 tox 10µM, GLP1R ag inactive, TrxR1 substrate inactive, GLP-1R inv ag inconclusive and TrxR1 inh inactive.
For COc1ccc(S(=O)(=O)CCC(=O)NCc2ccc(C)o2)cc1 the results were IDH1 R132H inh inactive, HEK293 tox inactive, GLP1R ag inactive, TrxR1 substrate inactive, GLP-1R inv ag inactive and TrxR1 inh 20µM.
Screening CC(C(=O)NCc1ccco1)n1nc(-c2ccccc2)c2cc(Cl)ccc21 (configuration not stated) returned IDH1 R132H inh inactive, HEK293 tox inactive, GLP1R ag inactive, TrxR1 substrate inactive, GLP-1R inv ag inactive and TrxR1 inh inactive.
`N#C/C(=C/c1ccc(N2CCOCC2)o1)c1ccc(Cl)cc1` gave IDH1 R132H inh inactive, HEK293 tox inactive, GLP1R ag inactive, TrxR1 substrate inactive, GLP-1R inv ag inactive and TrxR1 inh 3.2µM.
For C=C1C=C(C(F)F)n2ncc(C(=O)N3CCN(c4ccccn4)CC3)c2N1 the results were TrxR1 substrate inactive and TrxR1 inh inactive.
`CCOC(=O)C1=C(NC(=S)NC(=O)c2ccccc2)c2ccccc2CC1C(C)C` (configuration not stated) gave IDH1 R132H inh inactive, HEK293 tox inconclusive, GLP1R ag inactive, TrxR1 substrate inactive, GLP-1R inv ag 3.2µM and TrxR1 inh inactive.
`Cc1ccc(-c2csc3ncn(-n4c(C)ccc4C)c(=O)c23)o1` gave IDH1 R132H inh inactive, HEK293 tox inactive, GLP1R ag inactive, TrxR1 substrate inactive, GLP-1R inv ag inactive and TrxR1 inh 32µM.
`COc1cccc(-c2cnc3c(NC=O)cc(-c4ccc(OC)cc4OC)cn23)c1` gave HEK293 tox inactive, GLP1R ag inconclusive and GLP-1R inv ag 0.79µM.
`CCOc1cc(-c2ccc(OC(=O)c3ccc(Cl)cc3)c(OC)c2)cc(=O)c2c(C)oc(C)c12` gave IDH1 R132H inh inactive, HEK293 tox inactive, TrxR1 substrate inactive, GLP-1R inv ag inactive and TrxR1 inh inactive.
`Cc1ccc(Cn2ccn(CC(=O)Nc3ccccc3C(F)(F)F)c(=O)c2=O)cc1` gave IDH1 R132H inh inactive, HEK293 tox inactive, TrxR1 substrate inactive, GLP-1R inv ag inactive and TrxR1 inh inactive.
`Cc1ccccc1N(C)C(=O)c1noc2c1COc1ccccc1-2` gave IDH1 R132H inh inactive, HEK293 tox inactive, TrxR1 substrate inactive, GLP-1R inv ag inconclusive and TrxR1 inh inactive.

Assay outcomes: PubChem, National Center for Advancing Translational Sciences (NCATS)
